Assay [1] addresses Tyrosine-protein kinase SYK (Homo sapiens) (UniProt P43405). The settings on record: at 1 µM.
Assay [2] deals with T1, Tyrosine-protein kinase Tec (Homo sapiens) (UniProt P42680).
T1 sequence (whole entry): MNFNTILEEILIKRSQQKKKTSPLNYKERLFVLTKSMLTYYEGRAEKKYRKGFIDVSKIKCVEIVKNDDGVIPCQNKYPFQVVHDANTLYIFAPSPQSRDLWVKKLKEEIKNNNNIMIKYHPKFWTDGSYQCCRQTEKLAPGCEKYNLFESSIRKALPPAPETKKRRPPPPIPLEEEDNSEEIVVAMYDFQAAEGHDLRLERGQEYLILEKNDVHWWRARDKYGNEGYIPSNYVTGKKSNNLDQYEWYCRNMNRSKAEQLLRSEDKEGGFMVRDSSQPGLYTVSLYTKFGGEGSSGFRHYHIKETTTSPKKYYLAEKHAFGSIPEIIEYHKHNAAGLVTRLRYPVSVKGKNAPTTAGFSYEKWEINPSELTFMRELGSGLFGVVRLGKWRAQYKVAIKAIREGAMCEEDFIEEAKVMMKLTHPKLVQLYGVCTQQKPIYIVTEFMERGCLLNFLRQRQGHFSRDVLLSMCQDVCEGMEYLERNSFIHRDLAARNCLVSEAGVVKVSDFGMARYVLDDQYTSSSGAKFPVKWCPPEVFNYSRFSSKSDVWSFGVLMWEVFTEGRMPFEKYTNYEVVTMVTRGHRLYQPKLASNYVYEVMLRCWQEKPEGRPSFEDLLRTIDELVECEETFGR
The note with it: at 0.1 µM.

Assay [3] has as its target T1, Tyrosine-protein kinase Tec (Homo sapiens). The note with it: at 1 µM.
For assay [4], the target named is Angiopoietin-1 receptor (Homo sapiens) (UniProt Q02763). The settings on record: at 0.1 µM.
Angiopoietin-1 receptor (Homo sapiens), sequence (Q02763 whole entry): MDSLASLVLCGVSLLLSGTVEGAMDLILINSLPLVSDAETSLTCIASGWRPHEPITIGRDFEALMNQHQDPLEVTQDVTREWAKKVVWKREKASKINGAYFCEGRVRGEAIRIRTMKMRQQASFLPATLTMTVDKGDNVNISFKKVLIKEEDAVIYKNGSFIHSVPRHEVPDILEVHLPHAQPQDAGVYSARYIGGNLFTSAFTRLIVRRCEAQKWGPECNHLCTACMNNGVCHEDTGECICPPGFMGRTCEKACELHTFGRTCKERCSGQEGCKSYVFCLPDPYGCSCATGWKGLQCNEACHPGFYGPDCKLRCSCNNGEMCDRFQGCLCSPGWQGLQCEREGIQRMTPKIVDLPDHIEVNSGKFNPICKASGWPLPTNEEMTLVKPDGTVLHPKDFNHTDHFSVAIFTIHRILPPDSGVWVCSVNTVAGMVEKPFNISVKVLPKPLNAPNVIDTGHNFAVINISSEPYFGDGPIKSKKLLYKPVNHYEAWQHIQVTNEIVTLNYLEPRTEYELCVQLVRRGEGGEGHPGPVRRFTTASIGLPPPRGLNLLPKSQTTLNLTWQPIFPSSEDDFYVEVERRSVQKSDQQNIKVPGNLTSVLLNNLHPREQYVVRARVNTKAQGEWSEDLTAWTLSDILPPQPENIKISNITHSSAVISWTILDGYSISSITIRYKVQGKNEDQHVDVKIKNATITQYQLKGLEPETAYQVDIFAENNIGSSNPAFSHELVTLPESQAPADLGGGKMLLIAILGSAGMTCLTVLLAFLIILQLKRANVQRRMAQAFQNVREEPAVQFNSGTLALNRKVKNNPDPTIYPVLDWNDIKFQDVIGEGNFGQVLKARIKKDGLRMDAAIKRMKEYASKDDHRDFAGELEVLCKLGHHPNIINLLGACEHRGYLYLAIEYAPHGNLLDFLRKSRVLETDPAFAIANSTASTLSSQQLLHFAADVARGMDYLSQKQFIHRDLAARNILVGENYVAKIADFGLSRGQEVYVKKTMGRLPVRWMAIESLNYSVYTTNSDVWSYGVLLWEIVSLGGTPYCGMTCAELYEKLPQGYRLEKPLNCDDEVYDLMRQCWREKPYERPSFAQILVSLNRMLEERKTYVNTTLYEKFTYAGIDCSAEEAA
The target is the same in assay [5]. The note with it: at 1 µM.
Assay [6] has as its target T2, Non-receptor tyrosine-protein kinase TNK1 (Homo sapiens) (UniProt Q13470).
T2 sequence (whole entry): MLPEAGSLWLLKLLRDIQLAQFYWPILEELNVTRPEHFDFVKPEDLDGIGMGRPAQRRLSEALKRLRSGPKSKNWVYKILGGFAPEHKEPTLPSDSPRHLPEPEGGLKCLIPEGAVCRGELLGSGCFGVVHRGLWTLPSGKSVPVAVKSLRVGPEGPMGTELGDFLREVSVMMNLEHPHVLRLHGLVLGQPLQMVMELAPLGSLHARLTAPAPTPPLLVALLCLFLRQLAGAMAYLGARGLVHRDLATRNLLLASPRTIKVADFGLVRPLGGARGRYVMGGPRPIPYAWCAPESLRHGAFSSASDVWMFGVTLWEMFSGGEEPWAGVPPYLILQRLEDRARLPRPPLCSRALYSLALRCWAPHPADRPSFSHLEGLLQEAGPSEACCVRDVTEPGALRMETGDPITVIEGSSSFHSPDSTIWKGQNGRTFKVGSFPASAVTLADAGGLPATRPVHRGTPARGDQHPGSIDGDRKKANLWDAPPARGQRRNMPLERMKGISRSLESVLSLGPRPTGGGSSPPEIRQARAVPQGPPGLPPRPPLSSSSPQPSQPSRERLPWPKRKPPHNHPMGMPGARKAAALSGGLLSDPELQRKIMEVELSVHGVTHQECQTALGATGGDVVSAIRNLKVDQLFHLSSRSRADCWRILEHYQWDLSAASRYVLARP
The note with it: at 0.1 µM.

The target in assay [7] is T2, Non-receptor tyrosine-protein kinase TNK1 (Homo sapiens). The settings on record: at 1 µM.
The target of assay [8] is Activated CDC42 kinase 1 (Homo sapiens) (UniProt Q07912). The settings on record: at 0.1 µM.
Activated CDC42 kinase 1 (Homo sapiens), sequence (Q07912 whole entry, looked up): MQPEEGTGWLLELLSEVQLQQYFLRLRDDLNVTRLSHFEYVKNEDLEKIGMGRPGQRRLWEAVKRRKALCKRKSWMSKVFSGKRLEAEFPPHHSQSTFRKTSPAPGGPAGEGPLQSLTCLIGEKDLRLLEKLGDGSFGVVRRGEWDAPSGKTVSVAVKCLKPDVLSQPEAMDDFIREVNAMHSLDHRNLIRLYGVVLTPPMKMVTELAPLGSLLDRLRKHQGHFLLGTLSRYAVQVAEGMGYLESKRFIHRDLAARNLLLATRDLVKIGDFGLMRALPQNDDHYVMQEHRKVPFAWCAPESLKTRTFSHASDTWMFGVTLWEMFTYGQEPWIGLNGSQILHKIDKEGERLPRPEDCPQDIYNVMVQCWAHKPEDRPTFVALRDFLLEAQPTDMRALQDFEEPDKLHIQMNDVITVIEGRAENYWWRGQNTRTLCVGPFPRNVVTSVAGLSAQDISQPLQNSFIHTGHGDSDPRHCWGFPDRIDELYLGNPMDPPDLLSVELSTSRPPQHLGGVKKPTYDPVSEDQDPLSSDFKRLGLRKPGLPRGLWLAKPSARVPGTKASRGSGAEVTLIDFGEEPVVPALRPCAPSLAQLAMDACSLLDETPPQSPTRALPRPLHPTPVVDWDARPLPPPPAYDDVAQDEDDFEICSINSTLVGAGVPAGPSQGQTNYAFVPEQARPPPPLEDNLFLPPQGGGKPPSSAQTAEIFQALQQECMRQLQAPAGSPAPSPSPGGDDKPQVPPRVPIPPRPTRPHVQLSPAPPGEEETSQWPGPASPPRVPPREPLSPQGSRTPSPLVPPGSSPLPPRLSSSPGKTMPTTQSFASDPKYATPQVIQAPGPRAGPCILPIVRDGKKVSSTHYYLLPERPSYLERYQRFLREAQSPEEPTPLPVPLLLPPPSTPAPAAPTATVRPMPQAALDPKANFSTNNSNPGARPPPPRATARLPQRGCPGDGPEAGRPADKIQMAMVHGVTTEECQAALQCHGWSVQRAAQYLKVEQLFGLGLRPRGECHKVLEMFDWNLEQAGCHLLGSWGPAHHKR
The target is the same in assay [9]. The note with it: at 1 µM.
Assay [10] concerns the target High affinity nerve growth factor receptor (Homo sapiens) (UniProt P04629). The settings on record: at 0.1 µM.
The target is the same in assay [11]. The settings on record: at 1 µM.
The target of assay [12] is BDNF/NT-3 growth factors receptor (Homo sapiens) (UniProt Q16620). The settings on record: at 0.1 µM.
BDNF/NT-3 growth factors receptor (Homo sapiens), sequence (Q16620 32-822 limits assumed): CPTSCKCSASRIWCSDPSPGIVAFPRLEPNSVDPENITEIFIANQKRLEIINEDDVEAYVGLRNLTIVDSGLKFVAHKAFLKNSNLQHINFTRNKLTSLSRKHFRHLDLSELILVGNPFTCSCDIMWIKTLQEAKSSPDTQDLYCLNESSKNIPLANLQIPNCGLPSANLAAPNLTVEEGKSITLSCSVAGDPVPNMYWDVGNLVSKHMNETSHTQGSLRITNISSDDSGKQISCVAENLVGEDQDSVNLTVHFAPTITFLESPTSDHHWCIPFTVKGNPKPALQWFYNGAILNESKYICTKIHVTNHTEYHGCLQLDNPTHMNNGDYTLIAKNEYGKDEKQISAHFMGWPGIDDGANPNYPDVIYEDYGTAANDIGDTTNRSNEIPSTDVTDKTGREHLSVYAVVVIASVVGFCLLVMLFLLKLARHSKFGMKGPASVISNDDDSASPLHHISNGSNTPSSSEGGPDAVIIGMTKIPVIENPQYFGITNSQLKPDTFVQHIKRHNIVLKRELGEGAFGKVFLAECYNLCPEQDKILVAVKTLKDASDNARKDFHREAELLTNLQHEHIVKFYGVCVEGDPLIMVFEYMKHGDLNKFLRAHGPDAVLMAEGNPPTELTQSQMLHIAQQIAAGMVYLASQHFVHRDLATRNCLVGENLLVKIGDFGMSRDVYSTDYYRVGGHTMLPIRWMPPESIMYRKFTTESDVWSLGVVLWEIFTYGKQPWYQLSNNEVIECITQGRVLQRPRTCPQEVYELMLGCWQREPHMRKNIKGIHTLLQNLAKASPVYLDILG
The target is the same in assay [13]. The settings on record: at 1 µM.
The target of assay [14] is NT-3 growth factor receptor (Homo sapiens) (UniProt Q16288). The note with it: at 0.1 µM.
Assay [15] has the same target. The note with it: at 1 µM.
Assay [16] has as its target T3, Tyrosine-protein kinase TXK (Homo sapiens) (UniProt P42681).
T3 sequence (whole entry): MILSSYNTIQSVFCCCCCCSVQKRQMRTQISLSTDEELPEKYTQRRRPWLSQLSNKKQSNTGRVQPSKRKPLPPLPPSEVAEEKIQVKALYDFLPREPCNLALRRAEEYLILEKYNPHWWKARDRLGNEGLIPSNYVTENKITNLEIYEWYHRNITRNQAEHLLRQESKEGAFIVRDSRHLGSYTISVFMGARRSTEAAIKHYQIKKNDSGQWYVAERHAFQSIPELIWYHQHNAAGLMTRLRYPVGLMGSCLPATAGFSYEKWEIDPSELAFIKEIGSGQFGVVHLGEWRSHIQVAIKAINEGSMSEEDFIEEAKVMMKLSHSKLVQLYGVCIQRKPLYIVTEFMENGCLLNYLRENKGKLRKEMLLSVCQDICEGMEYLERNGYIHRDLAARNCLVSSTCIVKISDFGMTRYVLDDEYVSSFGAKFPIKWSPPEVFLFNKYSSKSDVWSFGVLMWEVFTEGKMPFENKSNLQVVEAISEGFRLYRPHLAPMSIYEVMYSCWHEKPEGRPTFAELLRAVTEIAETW
The note with it: at 0.1 µM.

For assay [17], the target named is T3, Tyrosine-protein kinase TXK (Homo sapiens). The settings on record: at 1 µM.
The target of assay [18] is Non-receptor tyrosine-protein kinase TYK2 (Homo sapiens) (UniProt P29597). The settings on record: at 0.1 µM.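 Note: each value is a mean of the inhibition readings.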
Non-receptor tyrosine-protein kinase TYK2 (Homo sapiens), sequence (P29597 whole entry): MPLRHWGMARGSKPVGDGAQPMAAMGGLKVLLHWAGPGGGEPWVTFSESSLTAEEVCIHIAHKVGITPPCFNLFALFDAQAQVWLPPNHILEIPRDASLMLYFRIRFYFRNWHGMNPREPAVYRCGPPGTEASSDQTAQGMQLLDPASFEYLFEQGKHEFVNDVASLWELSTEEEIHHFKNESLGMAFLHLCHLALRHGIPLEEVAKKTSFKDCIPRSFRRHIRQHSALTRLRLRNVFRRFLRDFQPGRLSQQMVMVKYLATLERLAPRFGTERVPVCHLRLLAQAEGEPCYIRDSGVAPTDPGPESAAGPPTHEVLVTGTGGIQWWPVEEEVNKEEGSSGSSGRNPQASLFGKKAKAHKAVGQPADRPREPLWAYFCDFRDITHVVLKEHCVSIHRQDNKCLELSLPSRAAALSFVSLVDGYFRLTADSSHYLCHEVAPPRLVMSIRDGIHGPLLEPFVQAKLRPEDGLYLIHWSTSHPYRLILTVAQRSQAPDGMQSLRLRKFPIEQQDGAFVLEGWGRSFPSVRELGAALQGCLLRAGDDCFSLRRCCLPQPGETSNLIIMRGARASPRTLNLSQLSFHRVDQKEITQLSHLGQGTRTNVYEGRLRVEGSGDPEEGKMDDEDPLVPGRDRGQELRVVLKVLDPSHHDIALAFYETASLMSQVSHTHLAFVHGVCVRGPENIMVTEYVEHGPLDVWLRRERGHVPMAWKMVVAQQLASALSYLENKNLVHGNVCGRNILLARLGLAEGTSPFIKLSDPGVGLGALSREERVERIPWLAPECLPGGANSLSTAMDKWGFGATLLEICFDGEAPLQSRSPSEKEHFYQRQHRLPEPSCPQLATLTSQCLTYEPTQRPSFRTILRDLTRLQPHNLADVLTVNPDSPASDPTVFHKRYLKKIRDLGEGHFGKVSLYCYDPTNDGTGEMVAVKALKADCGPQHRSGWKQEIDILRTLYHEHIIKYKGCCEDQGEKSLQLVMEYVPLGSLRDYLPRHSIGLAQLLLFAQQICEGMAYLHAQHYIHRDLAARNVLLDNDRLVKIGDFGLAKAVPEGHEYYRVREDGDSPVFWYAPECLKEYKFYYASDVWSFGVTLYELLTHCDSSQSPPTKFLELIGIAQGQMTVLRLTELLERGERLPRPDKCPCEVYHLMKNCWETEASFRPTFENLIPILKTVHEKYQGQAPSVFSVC
The target in assay [19] is T4, Dual specificity protein kinase TTK (Homo sapiens) (UniProt P33981).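 Note: reported figures are mean TTK inhibition at 1 µM.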
T4 sequence (whole entry): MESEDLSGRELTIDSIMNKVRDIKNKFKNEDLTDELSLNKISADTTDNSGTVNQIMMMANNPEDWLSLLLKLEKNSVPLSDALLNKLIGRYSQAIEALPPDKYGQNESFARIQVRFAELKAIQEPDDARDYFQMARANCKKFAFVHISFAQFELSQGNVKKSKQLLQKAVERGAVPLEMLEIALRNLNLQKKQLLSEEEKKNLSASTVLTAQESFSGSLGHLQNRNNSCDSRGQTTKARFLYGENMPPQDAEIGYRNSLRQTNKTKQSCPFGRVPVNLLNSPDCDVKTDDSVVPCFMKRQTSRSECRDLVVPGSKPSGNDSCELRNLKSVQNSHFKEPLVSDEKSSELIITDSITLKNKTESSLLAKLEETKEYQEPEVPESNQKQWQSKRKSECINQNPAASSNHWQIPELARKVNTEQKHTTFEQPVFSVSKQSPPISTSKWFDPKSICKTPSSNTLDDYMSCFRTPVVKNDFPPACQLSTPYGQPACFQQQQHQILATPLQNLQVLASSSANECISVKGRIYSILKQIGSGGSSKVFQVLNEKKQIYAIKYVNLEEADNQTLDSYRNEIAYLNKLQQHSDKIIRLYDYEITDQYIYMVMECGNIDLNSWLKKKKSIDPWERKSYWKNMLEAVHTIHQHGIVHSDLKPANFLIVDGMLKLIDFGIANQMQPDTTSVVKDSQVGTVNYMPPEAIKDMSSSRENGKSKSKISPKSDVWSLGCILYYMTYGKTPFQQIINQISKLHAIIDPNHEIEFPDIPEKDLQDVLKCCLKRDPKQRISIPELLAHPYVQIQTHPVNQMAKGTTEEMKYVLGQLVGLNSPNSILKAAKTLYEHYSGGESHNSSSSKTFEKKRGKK
The settings on record: at 1 µM.

Assay [20] concerns the target T5, Aurora kinase A (Homo sapiens) (UniProt O14965).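 Note: each reported value is a mean percent inhibition of Aurora-A.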
T5 sequence (whole entry): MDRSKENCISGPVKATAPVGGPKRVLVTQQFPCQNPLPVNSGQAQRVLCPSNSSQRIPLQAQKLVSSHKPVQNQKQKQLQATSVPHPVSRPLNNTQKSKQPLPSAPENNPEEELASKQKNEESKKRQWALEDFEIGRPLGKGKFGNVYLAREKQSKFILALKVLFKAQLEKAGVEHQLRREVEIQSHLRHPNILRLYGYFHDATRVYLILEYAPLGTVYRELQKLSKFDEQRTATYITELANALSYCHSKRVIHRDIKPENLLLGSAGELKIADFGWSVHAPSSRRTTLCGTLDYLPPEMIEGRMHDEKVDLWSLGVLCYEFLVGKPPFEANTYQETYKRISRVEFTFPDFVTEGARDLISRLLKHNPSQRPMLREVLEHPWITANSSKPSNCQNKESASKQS
The settings on record: at 0.1 µM.

Broadly, the inhibition is the relative decrease from the control value, in per cent.

High affinity nerve growth factor receptor (Homo sapiens), sequence (P04629 33-796 limits assumed): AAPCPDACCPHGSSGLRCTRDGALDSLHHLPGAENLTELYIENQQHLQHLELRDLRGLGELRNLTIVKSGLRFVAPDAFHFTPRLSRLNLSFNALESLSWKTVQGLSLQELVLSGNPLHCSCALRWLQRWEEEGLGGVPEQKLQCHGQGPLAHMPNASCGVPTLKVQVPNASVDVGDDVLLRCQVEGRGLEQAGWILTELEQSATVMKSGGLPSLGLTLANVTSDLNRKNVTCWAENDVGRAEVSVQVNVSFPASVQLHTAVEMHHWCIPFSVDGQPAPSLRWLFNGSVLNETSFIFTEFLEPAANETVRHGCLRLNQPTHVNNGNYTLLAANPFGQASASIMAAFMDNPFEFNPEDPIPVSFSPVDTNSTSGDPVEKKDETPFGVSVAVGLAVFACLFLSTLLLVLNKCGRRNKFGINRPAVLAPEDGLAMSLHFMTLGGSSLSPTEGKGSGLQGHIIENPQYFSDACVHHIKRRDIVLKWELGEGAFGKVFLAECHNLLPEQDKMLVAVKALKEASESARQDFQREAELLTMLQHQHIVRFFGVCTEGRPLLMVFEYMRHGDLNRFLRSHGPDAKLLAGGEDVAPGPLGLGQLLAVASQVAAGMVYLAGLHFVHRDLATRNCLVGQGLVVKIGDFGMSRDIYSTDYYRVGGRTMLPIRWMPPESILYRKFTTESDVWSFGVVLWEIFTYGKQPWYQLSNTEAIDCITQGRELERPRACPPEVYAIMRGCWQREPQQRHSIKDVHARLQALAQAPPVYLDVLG

With `COc1cc(C=NNc2ncnc3c2cnn3-c2ccccc2)ccc1O`, the inhibition worked out at 43.1% in assay [1]; 4.48% in assay [2]; 12.9% in [3]; 13% in assay [4]; 52.4% in assay [5]; 10.8% in assay [6]. For the same compound, the inhibition in assay [7] came to 51.1%; in assay [8], 1.06%; in assay [9], 5.3%; in assay [10], 3.95%; in assay [11], 14.3%; in [12] it was 5.2%. The inhibition is 33.1% in assay [13]; 5.23% in assay [14]; 34.6% in [15]; 3.66% in assay [16]; 5.94% in assay [17]; -0.09% in [18]. The inhibition in assay [19] was found to be 10.5%; in assay [20], 23%.

As for `CCn1c(-c2nonc2N)nc2cncc(C(=O)N3CC[C@H](N)C3)c21`, the inhibition was found to be 1.83% in [1]; 4.37% in [2]; 3.68% in assay [3]; 11.3% in [4]; 11.4% in assay [5]; 2.94% in [6]. Further, the inhibition in [7] amounted to 2.95%; in assay [8] it was 1.08%; in assay [9], 1.01%; in assay [10], 0.41%; in assay [11], 2.78%; in [12], 4.37%. The inhibition in assay [13] was 3.61%; in assay [14] it was 2.56%; in assay [15], 3.15%; in assay [16], 3.09%; in [17], 2.08%; in assay [18], -0.69%. Moreover, the inhibition amounted to 2.6% in assay [19] and 3.07% in assay [20].

For `NC(=O)c1ccc(-c2nc(-c3ccccn3)c(-c3ccc4c(c3)OCO4)[nH]2)cc1`, the inhibition in assay [1] worked out at 0.21%; in [2], 3.16%; in assay [3], 2.63%; in [4], 5.33%; in [5], 5.38%; in assay [6] it was 1.36%. In addition, the inhibition was -0.98% in [7]; 0.29% in [8]; 1.03% in assay [9]; 1.52% in assay [10]; 3.43% in assay [11]; 1.54% in assay [12]. Moreover, the inhibition in assay [13] is 0.41%; in assay [14], 0.44%; in [15], 1.77%; in [16] it was 2.18%; in [17], 3.28%; in [18], -4.13%. Further, the inhibition in assay [19] was 3.14%; in assay [20], 1.85%.

These data come from ChEMBL document CHEMBL1961873, “Compounds: GSK PKIS; Assays: Nanosyn kinase panel” (2012).
